Screens deposited in PubChem by Sanford-Burnham Center for Chemical Genomics.
FAS TE block – FAS thioesterase domain inhibitors, primary screen, biochemical, fluorescence intensity, uHTS; 0.67% of 360,000 active; AID 602261, 2012; recombinant FAS-TE, OMFH fluorogenic substrate, fluorescence endpoint; Fatty acid synthase (Homo sapiens), P49327; inhibition, % at 15 µM;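 active = compounds whose normalised, plate-corrected inhibition of enzyme fluorescence in the single-dose primary screen is 50% or more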
A3A deaminase – APOBEC3A ssDNA deaminase inhibitors, primary screen, selectivity assay for APOBEC3G inhibitor project, biochemical, FAM/TAMRA oligo cleavage fluorescence; DNA dC->dU-editing enzyme APOBEC-3A (Homo sapiens), P31941; recombinant A3A, FAM/TAMRA ssDNA deamination fluorescence; inhibition, % at 20 µM; 0.41% of 330,000 active; AID 493011, 2011;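 active = at least 40% inhibition at 20 µM here, with at most 30% in a related deaminase screen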
NPR1 activator – GC-A stimulated cGMP production enhancers – HEK293 GC-A cells, cGMP TR-FRET, EC30 ANP, primary screen; Atrial natriuretic peptide receptor 1 (Homo sapiens), P16066; 0% at EC30 ANP, 100% saturating ANP; activation, % at 10 µM; 0.14% of 370,000 active; in the data active = activation above about 40%
A3G deaminase – APOBEC3G DNA deaminase inhibitors, primary screen, biochemical, fluorescence, single-stranded DNA substrate, uHTS; inhibition, % at 20 µM; DNA dC->dU-editing enzyme APOBEC-3G (Homo sapiens), Q9HC16; recombinant A3G, ssDNA deamination FAM/TAMRA fluorescence; 0.28% of 330,000 active;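 active = inhibition of at least 40% at 20 µM, with no more than 30% in the related APOBEC3A deaminase screen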
GC-B act – human GC-B receptor activators, primary screen, HEK293 GC-B cells, cGMP TR-FRET, EC30 CNP; Atrial natriuretic peptide receptor 2 (Homo sapiens), P20594; 0% at EC30 CNP, 100% saturating CNP; activation, % at 10 µM; 0.11% of 370,000 active;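 active = activation at 10 µM reaching about 35% in either raw or pattern-adjusted values, limit read from the data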
Target sequence (P20594 whole entry, looked up): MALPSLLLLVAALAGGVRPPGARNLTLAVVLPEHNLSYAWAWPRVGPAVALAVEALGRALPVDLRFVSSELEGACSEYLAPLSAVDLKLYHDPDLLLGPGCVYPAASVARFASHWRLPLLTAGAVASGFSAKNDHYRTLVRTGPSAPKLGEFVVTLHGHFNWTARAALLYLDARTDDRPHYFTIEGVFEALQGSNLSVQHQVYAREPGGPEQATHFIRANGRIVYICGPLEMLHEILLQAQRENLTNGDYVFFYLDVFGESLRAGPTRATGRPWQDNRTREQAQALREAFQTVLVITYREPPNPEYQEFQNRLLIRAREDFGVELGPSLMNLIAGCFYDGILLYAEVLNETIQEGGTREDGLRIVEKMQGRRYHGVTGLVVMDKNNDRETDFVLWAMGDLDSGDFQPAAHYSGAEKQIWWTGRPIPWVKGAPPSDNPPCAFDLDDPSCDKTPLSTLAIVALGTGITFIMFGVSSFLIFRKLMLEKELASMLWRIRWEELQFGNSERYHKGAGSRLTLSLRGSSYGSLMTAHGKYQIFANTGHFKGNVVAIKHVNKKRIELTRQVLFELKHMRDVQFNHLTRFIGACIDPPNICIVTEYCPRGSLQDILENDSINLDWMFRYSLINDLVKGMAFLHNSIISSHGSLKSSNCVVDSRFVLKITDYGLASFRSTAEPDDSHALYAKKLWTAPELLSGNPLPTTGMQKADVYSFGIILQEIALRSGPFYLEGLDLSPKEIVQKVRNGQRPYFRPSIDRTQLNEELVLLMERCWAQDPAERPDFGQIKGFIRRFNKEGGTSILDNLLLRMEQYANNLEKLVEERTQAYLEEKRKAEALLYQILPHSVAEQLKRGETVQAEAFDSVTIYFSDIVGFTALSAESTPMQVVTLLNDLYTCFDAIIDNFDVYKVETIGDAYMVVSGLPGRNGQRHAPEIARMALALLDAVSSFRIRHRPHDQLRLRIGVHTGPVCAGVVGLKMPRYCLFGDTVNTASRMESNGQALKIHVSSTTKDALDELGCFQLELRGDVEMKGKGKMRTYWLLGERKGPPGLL
A3A conf – APOBEC3A deaminase inhibitors, retest, confirmation, selectivity assay for APOBEC3G inhibitor project, biochemical, single concentration, fluorescence readout | shares compounds with A3A deaminase | 63% of 1,400 active | inhibition, % at 20 µM | AID 493151, 2011 | recombinant A3A, ssDNA deaminase UDG fluorescence assay;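 active = inhibition reaching a set limit, 80% of the first screen's cutoff, at 20 µM in any replicate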
UDG A3A counter – E. coli UDG inhibitors, confirmation, counter-screen for APOBEC3A inhibitor project, biochemical, single concentration, fluorescence, FAM/TAMRA oligo; shares compounds with A3A deaminase; UDG counterscreen, FAM/TAMRA uracil oligo fluorescence; inhibition, % at 20 µM; 1,000 tested, under 10 active; AID 504714, 2011; call rule not given here
A number is an active result; i = inactive; nt = no result given. Rows were chosen to be rich in hits. Some 1.4% of all compounds tested hit in one or more screens of this group.

SMILES | FAS TE block | A3A deaminase | NPR1 activator | A3G deaminase | GC-B act | A3A conf | UDG A3A counter
CCCCCCC(=O)N(O)C1CC(=O)N(c2ccc(C)cc2)C1=O (stereo not drawn) | i | i | i | i | i | nt | nt
CCn1c2ccccc2c(=O)c2ccccc21 | i | 64.4 | i | i | i | i | nt
CCCCc1ccc(NC(=O)Nc2c(C)n(C)n(-c3ccccc3)c2=O)cc1 | i | 62 | i | i | i | i | i
O=C(COC(=O)Cc1cccc(C(F)(F)F)c1)Nc1cccc2ccccc12 | i | 40.5 | i | i | i | i | i
COc1ccnc(N2CCN(c3ccc(Cl)cc3)CC2)c1C#N | i | i | i | i | i | nt | nt
NCCNc1ccc([N+](=O)[O-])c(Sc2nc3ccccc3[nH]2)c1 | i | i | i | i | i | nt | nt
O=C1CN(C(=O)c2ccccc2Br)C(c2ccc(F)cc2)c2cc(F)ccc2N1 (stereo not drawn) | i | i | i | i | i | nt | nt
C#CCN(C[C@H]1[C@H](OC(=O)NCc2ccccc2)[C@H](OC(=O)NCc2ccccc2)C[C@@H](C(=O)OC)[C@H]1C(=O)OC)S(=O)(=O)c1ccc(C)cc1 | i | nt | i | nt | i | nt | nt
CC(OC(=O)CCCN=C1NS(=O)(=O)c2ccccc21)C(=O)NC1CCCCC1C (stereo not drawn) | i | 51 | i | i | i | i | nt
CC(C)(C)c1ccc(NC(=O)c2ccc3c(c2)S(=O)(=O)c2ccccc2C3=O)cc1 | i | 43.8 | i | i | i | i | i
COC(=O)C1(Cc2ccccc2)NC(c2ccc(F)cc2)C2C(=O)N(C)C(=O)C21 (stereo not drawn) | i | i | i | i | i | nt | nt
Cc1cc(=O)[nH]c(SCC(=O)NCc2ccco2)n1 | i | 65.2 | i | i | i | 55.0 | i
CC(=O)OCCCCCCCCCCC[N+]1(C)CCCCC1 | i | 79 | i | i | i | 73 | i
CCOC(=O)CC[C@@H]1CC[C@]2(CCCN(Cc3ccc(Cl)cc3)C2)O1 | nt | nt | i | nt | i | nt | nt
CN(CCCS(=O)(=O)[O-])c1ccc(/C=C/c2ccc3ccccc3[n+]2C)cc1 | i | 58 | i | i | i | 68 | i
O=S1(=O)CC2c3ccccc3CCN2CN1Cc1ccc(F)cc1 (stereo not drawn) | nt | nt | i | nt | i | nt | nt
COc1ccc(OCc2nn3c(-c4ccccc4)nnc3s2)cc1 | nt | nt | i | nt | i | nt | nt
COCCN=C1N[C@@H](c2cccc(C(F)(F)F)c2)C(C(=O)OC)=C(C)N1Cc1ccccc1 | i | 63 | i | i | i | 44 | nt
C=C(C)C#CCNCc1ccccc1 | nt | nt | i | nt | i | nt | nt
COc1ccc(NC(=O)c2ccc3c(c2)S(=O)(=O)c2ccccc2C3=O)cc1 | i | i | i | i | i | nt | nt
COc1ccc(NC(=O)CN(C)CC(=O)N(C)C2(C#N)CCC(C)CC2)cc1 (stereo not drawn) | i | 43.7 | i | i | i | 33.0 | i
CCCC1CCC2(CCCN2CCOC(=O)Nc2ccccc2OC)CC1 (stereo not drawn) | nt | nt | i | nt | i | nt | nt
Cc1cccc(C(=O)Oc2ccc(/C=N/NC(=O)c3cc(O)cc(O)c3)cc2)c1 | i | 69.2 | i | i | i | 77.2 | i
OC1OC2COC(c3ccccc3)OC2C(O)C1O (stereo not drawn) | nt | nt | i | nt | i | nt | nt
COc1cccc(OCCn2cc(C(C)=O)c3ccccc32)c1 | i | 48 | i | i | i | i | nt
SMILES | FAS TE block | A3A deaminase | NPR1 activator | A3G deaminase | GC-B act | A3A conf | UDG A3A counter
CCOC(=O)[C@@]12CN(C(=O)OC(C)(C)C)CC=C1N(Cc1ccc(OC)cc1)C(=O)[C@H]2CC(=O)NCc1cccc(C(F)(F)F)c1 | nt | nt | i | nt | i | nt | nt
COc1ccc(OCc2nn[nH]n2)cc1 | i | 56 | i | i | i | i | i
Cn1c2ccccc2c2cc(/C=N/NC(=O)c3cc(O)cc(O)c3)ccc21 | i | 54.7 | i | i | i | 60.4 | i
O=[N+]([O-])c1ccc(C(O)C[n+]2ccccc2)cc1 (stereo not drawn) | i | 91.5 | nt | i | nt | 70.7 | i
O=C(CSc1nccc(=O)[nH]1)NCc1ccco1 | i | 48.8 | i | i | i | 35.0 | i
CCn1c(N2CCN(CC(=O)c3c(C)n(C)c4ccccc34)CC2)nc2c1c(=O)[nH]c(=O)n2C | i | 49 | i | i | i | i | nt
Cc1cccc(Nc2nn3c(=O)c4ccccc4nc3s2)c1 | i | 46.4 | i | i | i | 22.4 | i
COC(=O)[C@]12C[C@H](CC(=O)NCc3ccc(OC)c(OC)c3)C(=O)N(Cc3ccc4c(c3)OCO4)C1=C[C@H](C(C)C)O[C@@H]2C1CC1 | nt | nt | i | nt | i | nt | nt
COC(=O)CCCCCCCCC(O)CN(C)C (stereo not drawn) | i | i | i | i | i | nt | nt
Cc1cccc2nc(C(=O)Nc3cc(Cl)ccc3-n3cncn3)cn12 | i | 49.1 | i | i | i | 35.9 | i
O=C(Nc1ccccc1C(=O)Nc1ccccc1C(=O)O)c1ccccc1 | i | i | i | i | i | nt | nt
COC(=O)c1ccc2nc(-c3ccccc3)c(Cc3ccccc3)n2c1 | nt | nt | i | nt | i | nt | nt
O=C(/C=C/c1ccccc1)OCC(=O)N1CCCC1 | i | i | i | i | i | nt | nt
O=[N+]([O-])c1ccccc1/C=C/C=N/Nc1nc(N2CCCCC2)nc(N2CCCCC2)n1 | i | 78.2 | i | i | i | 80.7 | i
COC(=O)c1ccc(N2NC(=O)/C(=C/c3ccc(-c4ccc(Cl)c(C(=O)O)c4)o3)C2=O)cc1 | i | 59.4 | i | i | i | 70.0 | i
CCN(CC)S(=O)(=O)c1ccc(OC)c(NC(=O)Cc2cccs2)c1 | i | 43 | i | i | i | i | nt
CC[n+]1ccc2cc(OC)c(OC)cc2c1Cc1ccc(OC)c(OC)c1 | i | 69 | nt | i | nt | 43 | nt
O=C(Nc1ccccc1C(=O)O)c1cncc(Br)c1 | i | 57.6 | i | i | i | i | nt
O=C(Nc1cc(S(=O)(=O)N2CCOCC2)ccc1N1CCCC1)c1ccc(Cl)cc1 | i | i | i | i | i | nt | nt
CC1(C)Oc2ccc3ccc(=O)oc3c2/C(=C/N)C1=O | i | i | i | i | i | nt | nt
COc1ccc2c(c1)[C@H]1[C@H](CO2)[C@H](c2ccccc2)[C@]2(C)C(=O)Nc3cc(OC)c(OC)cc3C(=O)N12 | i | i | i | i | i | nt | nt
CCOC(=O)C1=C(c2ccccc2)NC(=O)NC1c1cc(OC)c(O)c([N+](=O)[O-])c1 (stereo not drawn) | i | i | i | i | i | nt | nt
CNc1nc(Nc2ccc(C)c(Cl)c2)c2cnn(C)c2n1 | i | i | i | i | i | nt | nt
